According to PubChem BioAssay (EPA / NIEHS):
Activity calls are given as the source filed them. Rule for the calls: active = hit-call score of the fitted dose curve at least 0.9, where 1 is the maximum; inactive = score below 0.9.

Assays:
[1] = molecular target: Paired box protein Pax-6 (Homo sapiens) (UniProt P26367); test: ATG_Pax6_CIS: Attagene CIS-FACTORIAL HepG2 Assay for human Paired Box 6 (PAX6) (AID 2282956); conditions: HepG2 CIS-FACTORIAL PAX6 reporter transcription, RNA readout; actives raise or lower the signal
Sequence of Paired box protein Pax-6 (Homo sapiens) (P26367 whole entry, looked up): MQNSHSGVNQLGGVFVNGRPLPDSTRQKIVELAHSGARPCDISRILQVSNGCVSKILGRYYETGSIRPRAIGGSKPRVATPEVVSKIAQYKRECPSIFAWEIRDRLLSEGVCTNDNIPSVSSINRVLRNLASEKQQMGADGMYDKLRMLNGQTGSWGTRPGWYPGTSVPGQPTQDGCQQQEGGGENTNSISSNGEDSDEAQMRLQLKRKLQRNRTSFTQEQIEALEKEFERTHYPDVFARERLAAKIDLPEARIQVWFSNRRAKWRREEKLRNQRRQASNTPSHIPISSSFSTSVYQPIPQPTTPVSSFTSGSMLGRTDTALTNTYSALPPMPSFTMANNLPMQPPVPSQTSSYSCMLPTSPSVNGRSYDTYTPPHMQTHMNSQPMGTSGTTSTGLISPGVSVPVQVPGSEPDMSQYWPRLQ
Procedure, shortened: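 Readout: reporter transcript fluorescence after RT-PCR and capillary electrophoresis. Cells: HepG2, transiently transfected with cis-regulated MRTUs. Exposure 24 h. Gain or loss of signal fitted bidirectionally relative to DMSO.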

[2] = ATG_PXRE_CIS: Attagene CIS-FACTORIAL HepG2 Assay for human Pregnane X Receptor Element (PXRE) (AID 2282957); conditions: HepG2 Attagene CIS-FACTORIAL PXRE reporter, mRNA; actives raise or lower the signal
Procedure, shortened: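 Fluorescent capillary electrophoresis of amplified reporter cDNA gave the signal, collected 24 h after dosing HepG2 cells that held transfected cis-element reporter constructs.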

[3] = ATG_PPRE_CIS: Attagene CIS-FACTORIAL HepG2 Assay for human Peroxisome Proliferator-activated Response Element (PPRE) (AID 2282958); conditions: HepG2 PPRE cis-element reporter, Attagene transcription factor profiling; actives raise or lower the signal
Procedure, shortened: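 PPRE activity in HepG2: transient cis-reporter transfection, 24 h compound incubation, reporter mRNA by RT-PCR and CE fluorescence; gain/loss fitted against DMSO.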

[4] = ATG_RORE_CIS: Attagene CIS-FACTORIAL HepG2 Assay for human RAR-related Orphan Receptor Element (RORE) (AID 2282959); conditions: HepG2 Attagene cis-factorial RORE reporter, mRNA; actives raise or lower the signal
Procedure, shortened: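 A 24-hour exposure of transfected HepG2 hepatoma cells precedes RNA isolation and reporter RT-PCR. Labeled products are digested with HpaI and resolved by capillary electrophoresis, with gain or loss of signal scored relative to DMSO.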

[5] = ATG_Sox_CIS: Attagene CIS-FACTORIAL HepG2 Assay for human SRY-box transcription factor (SOX) (AID 2282960); conditions: HepG2 Attagene cis-factorial SOX reporter, mRNA; actives raise or lower the signal
Procedure, shortened: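 HepG2, cis reporter units, 24 h exposure. Reporter mRNA: RT-PCR → FAM labelling → HpaI → CE fluorescence. Bidirectional fit vs DMSO.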

[6] = molecular target: Transcription factor Sp1 (Homo sapiens) (UniProt P08047); test: ATG_Sp1_CIS: Attagene CIS-FACTORIAL HepG2 Assay for human Specificity Protein 1 (Sp1) (AID 2282961); conditions: HepG2 Sp1 cis-reporter transcription, actives raise or lower the signal
Sequence of Transcription factor Sp1 (Homo sapiens) (P08047 whole entry, looked up, the tested form may be a part): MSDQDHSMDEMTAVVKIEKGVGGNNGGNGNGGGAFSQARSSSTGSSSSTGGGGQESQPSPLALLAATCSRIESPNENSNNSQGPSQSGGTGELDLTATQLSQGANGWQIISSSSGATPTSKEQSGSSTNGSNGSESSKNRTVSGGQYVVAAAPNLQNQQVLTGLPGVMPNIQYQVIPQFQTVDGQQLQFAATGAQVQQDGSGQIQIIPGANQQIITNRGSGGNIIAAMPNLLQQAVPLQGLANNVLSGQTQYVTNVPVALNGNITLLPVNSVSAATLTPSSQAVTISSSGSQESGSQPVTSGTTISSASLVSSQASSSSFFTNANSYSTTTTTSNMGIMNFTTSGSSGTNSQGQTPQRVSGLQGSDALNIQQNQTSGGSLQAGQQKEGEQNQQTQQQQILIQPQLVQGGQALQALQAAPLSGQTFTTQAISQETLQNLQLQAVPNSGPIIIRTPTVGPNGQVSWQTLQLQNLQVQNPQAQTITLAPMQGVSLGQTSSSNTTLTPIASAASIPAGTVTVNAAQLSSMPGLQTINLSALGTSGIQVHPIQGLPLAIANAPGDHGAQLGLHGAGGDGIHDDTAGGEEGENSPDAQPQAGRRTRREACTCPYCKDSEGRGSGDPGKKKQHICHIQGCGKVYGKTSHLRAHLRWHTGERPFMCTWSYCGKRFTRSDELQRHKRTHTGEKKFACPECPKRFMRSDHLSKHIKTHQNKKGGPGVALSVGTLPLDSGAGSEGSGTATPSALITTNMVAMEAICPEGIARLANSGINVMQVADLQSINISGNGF
Procedure, shortened: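 Liver-derived HepG2 cells, cis-element reporter library, 24 h treatment; RNA isolated, cDNA amplified with reporter-specific primers, FAM-labeled fragments sized on capillary analyzer. DMSO baseline, bidirectional curve fit.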

[7] = molecular target: Signal transducer and activator of transcription 3 (Homo sapiens) (UniProt P40763); test: ATG_STAT3_CIS: Attagene CIS-FACTORIAL HepG2 Assay for human Signal Transducer and Activator of Transcription 3 (STAT3) (AID 2282963); conditions: HepG2, Attagene cis-factorial STAT3 reporter transcription; actives raise or lower the signal
Sequence of Signal transducer and activator of transcription 3 (Homo sapiens) (P40763 whole entry, looked up, the tested form may be a part): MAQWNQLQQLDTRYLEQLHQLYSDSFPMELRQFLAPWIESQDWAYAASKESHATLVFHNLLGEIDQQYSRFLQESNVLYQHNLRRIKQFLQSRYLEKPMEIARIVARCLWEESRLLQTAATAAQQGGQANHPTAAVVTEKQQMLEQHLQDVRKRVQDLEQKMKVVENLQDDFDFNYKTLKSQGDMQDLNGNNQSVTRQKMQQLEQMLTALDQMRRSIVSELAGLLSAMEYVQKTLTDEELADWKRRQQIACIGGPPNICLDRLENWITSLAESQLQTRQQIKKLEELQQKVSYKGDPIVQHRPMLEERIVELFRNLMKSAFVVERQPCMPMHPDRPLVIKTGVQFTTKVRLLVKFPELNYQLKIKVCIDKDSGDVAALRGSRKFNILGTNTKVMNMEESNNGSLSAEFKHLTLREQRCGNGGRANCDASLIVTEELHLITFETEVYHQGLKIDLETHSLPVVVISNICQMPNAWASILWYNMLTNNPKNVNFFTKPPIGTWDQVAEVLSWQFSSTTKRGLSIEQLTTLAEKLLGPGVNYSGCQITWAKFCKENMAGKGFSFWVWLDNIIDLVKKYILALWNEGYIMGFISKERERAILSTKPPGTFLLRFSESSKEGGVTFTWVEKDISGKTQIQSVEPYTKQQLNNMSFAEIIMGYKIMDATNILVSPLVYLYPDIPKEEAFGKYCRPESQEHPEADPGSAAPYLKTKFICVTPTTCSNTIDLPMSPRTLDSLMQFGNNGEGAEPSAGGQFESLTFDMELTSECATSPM
Procedure, shortened: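 Readout: fluorescent reporter mRNA fragments resolved by capillary electrophoresis. Setup: HepG2 transfected with MRTUs reporting endogenous transcription-factor activity, dosed 24 h. Gain or loss of signal fitted bidirectionally against DMSO control.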

[8] = ATG_TCF_b_cat_CIS: Attagene CIS-FACTORIAL HepG2 Assay for human T-Cell-Factor with beta-catenin (TCF/b-cat) (AID 2282965); conditions: HepG2 TCF/beta-catenin cis-reporter transcription, actives raise or lower the signal
Procedure, shortened: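 HepG2 cells transiently transfected with cis-promoter-driven multiplexed reporter units; reporter mRNA measured 24 h after dosing by RT-PCR, FAM labelling, HpaI digestion and capillary electrophoresis. Bidirectional fitting relative to DMSO baseline.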

[9] = ATG_SREBP_CIS: Attagene CIS-FACTORIAL HepG2 Assay for human Sterol Regulatory Element Binding (SREBP) (AID 2282962); conditions: HepG2 Attagene cis-factorial SREBP reporter, mRNA; actives raise or lower the signal
Procedure, shortened: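 Readout: fluorescent reporter-transcript peaks resolved by capillary electrophoresis after RT-PCR. Cells were human HepG2 carrying transfected cis-promoter reporter constructs, dosed for 24 h. Gain or loss of signal was fitted against DMSO controls.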

[10] = ATG_TA_CIS: Attagene CIS-FACTORIAL HepG2 Assay for human TA Basal Promoter (AID 2282964); conditions: HepG2 Attagene CIS-factorial TA basal promoter reporter; actives raise or lower the signal
Procedure, shortened: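 Multiplexed mRNA reporter assay, HepG2, 24 h. Reporter cDNA amplified, 6-FAM primer-extended, HpaI-cut, CE-sized; DMSO = negative control and baseline.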

Structure (SMILES)	outcome [1]	AC50 [2]	outcome [3]	outcome [4]	outcome [5]	outcome [6]	outcome [7]	outcome [8]	outcome [2]	outcome [9]	outcome [10]	AC50 [3]	AC50 [1]	AC50 [10]	AC50 [8]	AC50 [5]
Cc1ccc2c(c1)C(=O)c1ccccc1C2=O	inactive	6.22 µM (active)	inactive	inactive	inactive	inactive	inactive	inactive	–	–	–	–	–	–	–	–
CCCCOCCOC(=O)COc1nc(Cl)c(Cl)cc1Cl	inactive	–	inactive	inactive	inactive	–	inactive	inactive	inactive	inactive	inactive	–	–	–	–	–
COCc1c(C(C)C)nc(C(C)C)c(/C=C/[C@@H](O)C[C@@H](O)CC(=O)O)c1-c1ccc(F)cc1	inactive	2.12 µM (active)	–	–	inactive	–	inactive	inactive	–	inactive	inactive	1.67 µM (active)	–	–	–	–
O=C(Cl)c1cc(C(=O)Cl)cc(C(=O)Cl)c1	inactive	47.6 µM (active)	–	–	–	inactive	inactive	inactive	–	inactive	inactive	100 µM (active)	–	–	–	–
CCN(Cc1cccc(S(=O)(=O)O)c1)c1ccc(C(=C2C=CC(=[N+](CC)Cc3cccc(S(=O)(=O)[O-])c3)C=C2)c2ccccc2)cc1	inactive	20.6 µM (active)	inactive	–	inactive	inactive	inactive	inactive	–	inactive	inactive	–	–	–	–	–
O=C1OC(=O)c2cc(Oc3ccc4c(c3)C(=O)OC4=O)ccc21	inactive	–	–	inactive	inactive	inactive	inactive	inactive	inactive	inactive	inactive	–	–	–	–	–
CC(C)(C)c1ccc(OC(=O)c2ccccc2O)cc1	inactive	15.3 µM (active)	–	inactive	inactive	inactive	inactive	inactive	–	inactive	inactive	–	–	–	–	–
Cc1cc(C)c(C(=O)O)c(C)c1	inactive	–	–	inactive	inactive	inactive	inactive	inactive	inactive	inactive	inactive	–	–	–	–	–
C/C=C\C/C=C/CCCCCCCCOC(C)=O	–	26.2 µM (active)	–	inactive	inactive	inactive	inactive	–	–	inactive	–	–	100 µM (active)	69.7 µM (active)	74.8 µM (active)	–
C=C1[C@H]2CC[C@@H]3[C@H]2C(C)(C)CCC[C@]13C	inactive	5.34 µM (active)	inactive	–	inactive	inactive	inactive	inactive	–	inactive	inactive	–	–	–	–	–
O=c1cc(-c2ccccc2)oc2ccccc12	–	4.25 µM (active)	–	–	inactive	inactive	inactive	–	–	inactive	–	4.81 µM (active)	99.5 µM (active)	99.5 µM (active)	25.2 µM (active)	–
CCCCCCCCc1ccc(Nc2ccc(CCCCCCCC)cc2)cc1	inactive	6.3 µM (active)	inactive	–	inactive	inactive	inactive	inactive	–	inactive	inactive	–	–	–	–	–
CC(C)c1ccc2cc(C(C)C)ccc2c1	inactive	–	–	inactive	–	inactive	inactive	inactive	inactive	inactive	inactive	–	–	–	–	59.9 µM (active)
